# Measurements as given in PubChem BioAssay.
# The source made the active and inactive calls.
# Key:
# [1] = test system: PRMT1 (protein arginine N-methyltransferase 1); experiment: small molecules binding arginine methyltransferase PRMT1 – biochemical, small-molecule microarray, 635 nm fluorescence, primary screen (AID 1088); details: higher = more signal;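 further: binding of Prmt1 protein to compounds spotted on small-molecule microarray slides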
# [2] = growth effects on S. cerevisiae YJM789 – YJM789 clinical isolate, OD600, 24 h, basal, primary screen (AID 1089); details: higher = more signal, called active from +8 up or from −8 down;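 further: growth of clinical yeast isolate S. cerevisiae YJM 789 seeded 1000 cells per well; test concentration not given here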
# [3] = S. pombe growth modifiers, basal conditions – strain 972, OD600, 24 h, no modulator, primary screen (AID 1090);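 further: basal condition with compound alone and no growth modifier present; test concentration not given here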; details: S. pombe 972 growth, higher = more signal, called active from +8 up or from −8 down
# [4] = budding yeast growth modifiers under rapamycin – strain BY4716, OD600, 96 h, primary screen (AID 1091); further: test concentration not given here; details: S. cerevisiae BY4716 + rapamycin, higher = more signal, called active from +8 up or from −8 down
# [5] = biological target: Torsin-1A-interacting protein 2 (Homo sapiens) (UniProt Q8NFQ8); experiment: small molecules binding lysate-expressed LULL1 – cell lysate, human LULL1 lysate, 635/667 nm fluorescence, primary screen (AID 1092); details: small-molecule microarray, hLULL1 lysate binding, 635 nm fluorescence; higher = more signal;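 further: probe is lysate of COS7 cells overexpressing human LULL1; score merges per-feature 667 nm fluorescence with signal-to-noise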
# Chain of Torsin-1A-interacting protein 2 (Homo sapiens) (Q8NFQ8 whole entry, looked up): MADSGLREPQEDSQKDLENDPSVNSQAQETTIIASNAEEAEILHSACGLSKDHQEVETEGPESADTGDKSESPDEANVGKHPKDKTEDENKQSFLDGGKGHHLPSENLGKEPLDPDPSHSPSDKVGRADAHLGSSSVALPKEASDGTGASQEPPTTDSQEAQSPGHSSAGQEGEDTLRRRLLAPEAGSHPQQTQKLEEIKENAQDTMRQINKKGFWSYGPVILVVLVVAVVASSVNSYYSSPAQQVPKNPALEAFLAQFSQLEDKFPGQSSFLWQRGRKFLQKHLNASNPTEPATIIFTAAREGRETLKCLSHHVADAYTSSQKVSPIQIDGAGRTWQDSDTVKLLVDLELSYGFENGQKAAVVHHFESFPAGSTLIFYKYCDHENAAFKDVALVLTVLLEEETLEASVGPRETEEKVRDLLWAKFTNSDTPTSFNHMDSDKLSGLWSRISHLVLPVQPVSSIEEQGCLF
# [6] = optical density change of DRC41 E. coli – strain DRC41, OD650, 24 h, E. coli filamentation project, primary screen (AID 1093);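 further: MC1000 strain lacking acrAB efflux and sulA so SOS filamentation is blocked; test concentration not given here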; details: E. coli DRC41 growth, higher = more signal, called active from +8 up or from −8 down
# [7] = probe aLefty2 binding to arrayed compounds – biochemical, biotinylated probe, 635/667 nm fluorescence, primary screen (AID 1094); details: small-molecule microarray, higher = more signal;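 further: score merges spot fluorescence near 667 nm with spot signal-to-noise ratio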
# [8] = test system: Noggin (protein binding on small-molecule microarray); experiment: small molecules binding Noggin protein – biochemical, 635/667 nm fluorescence, primary screen (AID 1095); details: 635 nm fluorescence, higher = more signal;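 further: score merges 667 nm feature fluorescence with signal to noise over triplicate slides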
# [9] = biological target: Neurogenic locus notch homolog protein 3 (Homo sapiens) (UniProt Q9UM47); experiment: small molecules binding NOTCH3 protein – biochemical, 635/667 nm fluorescence, primary screen (AID 1096); details: small-molecule microarray, 635 nm fluorescence, higher = more signal
# Chain of Neurogenic locus notch homolog protein 3 (Homo sapiens) (Q9UM47 whole entry, looked up): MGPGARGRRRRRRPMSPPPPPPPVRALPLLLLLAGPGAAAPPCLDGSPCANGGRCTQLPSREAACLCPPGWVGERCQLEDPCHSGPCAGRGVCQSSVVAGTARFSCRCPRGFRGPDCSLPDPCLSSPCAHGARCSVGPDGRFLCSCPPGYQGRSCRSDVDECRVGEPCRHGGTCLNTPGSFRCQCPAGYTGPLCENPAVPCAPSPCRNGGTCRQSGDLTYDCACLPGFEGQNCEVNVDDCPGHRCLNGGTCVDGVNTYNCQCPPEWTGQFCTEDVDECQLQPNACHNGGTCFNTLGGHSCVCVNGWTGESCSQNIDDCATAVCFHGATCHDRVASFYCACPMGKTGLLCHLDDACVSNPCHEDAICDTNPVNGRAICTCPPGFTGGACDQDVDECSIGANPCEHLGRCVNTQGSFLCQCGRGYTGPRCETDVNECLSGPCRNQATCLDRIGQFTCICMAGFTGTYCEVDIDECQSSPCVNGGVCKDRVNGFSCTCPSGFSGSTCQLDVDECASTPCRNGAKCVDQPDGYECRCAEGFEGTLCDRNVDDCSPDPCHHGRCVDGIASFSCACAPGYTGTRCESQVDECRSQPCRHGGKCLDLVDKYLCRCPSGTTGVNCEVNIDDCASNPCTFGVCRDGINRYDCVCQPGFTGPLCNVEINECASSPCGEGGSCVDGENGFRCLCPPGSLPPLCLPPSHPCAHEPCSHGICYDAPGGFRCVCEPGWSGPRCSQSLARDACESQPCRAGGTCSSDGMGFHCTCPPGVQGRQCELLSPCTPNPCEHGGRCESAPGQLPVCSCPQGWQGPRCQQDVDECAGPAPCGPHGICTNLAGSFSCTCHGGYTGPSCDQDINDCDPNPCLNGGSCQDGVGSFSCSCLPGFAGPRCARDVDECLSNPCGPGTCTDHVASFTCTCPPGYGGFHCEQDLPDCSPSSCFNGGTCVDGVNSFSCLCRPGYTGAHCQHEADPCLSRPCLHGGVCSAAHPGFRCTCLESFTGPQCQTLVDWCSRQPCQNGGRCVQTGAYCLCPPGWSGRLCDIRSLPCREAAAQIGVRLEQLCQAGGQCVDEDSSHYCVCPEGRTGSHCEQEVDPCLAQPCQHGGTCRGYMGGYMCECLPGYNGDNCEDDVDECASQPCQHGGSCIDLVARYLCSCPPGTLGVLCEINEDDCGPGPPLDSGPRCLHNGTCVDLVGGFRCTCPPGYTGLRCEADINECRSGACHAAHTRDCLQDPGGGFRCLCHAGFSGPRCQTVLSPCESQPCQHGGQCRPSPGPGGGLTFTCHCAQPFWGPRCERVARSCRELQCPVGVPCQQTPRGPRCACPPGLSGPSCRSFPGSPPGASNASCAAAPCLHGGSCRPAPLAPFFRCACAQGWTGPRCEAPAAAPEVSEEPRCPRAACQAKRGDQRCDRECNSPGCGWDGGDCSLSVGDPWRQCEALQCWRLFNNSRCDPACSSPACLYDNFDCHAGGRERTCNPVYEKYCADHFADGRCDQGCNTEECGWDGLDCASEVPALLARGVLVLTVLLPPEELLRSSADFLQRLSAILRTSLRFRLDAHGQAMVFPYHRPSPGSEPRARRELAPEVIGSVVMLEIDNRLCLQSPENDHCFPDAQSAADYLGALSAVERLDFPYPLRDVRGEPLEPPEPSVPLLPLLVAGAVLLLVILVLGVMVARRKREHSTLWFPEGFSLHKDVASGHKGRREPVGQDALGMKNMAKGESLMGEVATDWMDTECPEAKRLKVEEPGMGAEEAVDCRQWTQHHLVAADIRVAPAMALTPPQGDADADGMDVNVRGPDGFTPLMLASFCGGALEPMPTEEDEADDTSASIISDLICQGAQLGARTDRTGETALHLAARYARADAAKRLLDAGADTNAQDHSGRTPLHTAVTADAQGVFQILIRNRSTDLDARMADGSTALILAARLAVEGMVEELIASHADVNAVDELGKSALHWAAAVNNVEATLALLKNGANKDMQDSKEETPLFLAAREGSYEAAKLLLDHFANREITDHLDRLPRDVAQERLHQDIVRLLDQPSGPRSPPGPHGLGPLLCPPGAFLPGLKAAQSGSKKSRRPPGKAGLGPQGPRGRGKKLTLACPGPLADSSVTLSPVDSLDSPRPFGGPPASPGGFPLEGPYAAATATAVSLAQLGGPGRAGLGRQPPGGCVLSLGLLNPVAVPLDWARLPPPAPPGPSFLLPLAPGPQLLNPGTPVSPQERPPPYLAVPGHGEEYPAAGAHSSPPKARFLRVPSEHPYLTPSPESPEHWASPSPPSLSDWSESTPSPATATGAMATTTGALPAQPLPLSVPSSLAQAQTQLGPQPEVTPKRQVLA
# [10] = probe aEGFR binding to arrayed compounds – biochemical, biotinylated probe, 635/667 nm fluorescence, primary screen (AID 1097); details: small-molecule microarray, higher = more signal;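 further: probe is a biotinylated anti-EGFR antibody binding compounds printed on slides; score combines fluorescence near 667 nm and signal to noise of each spot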
# [11] = test system: Plasmodium falciparum Sir2 (PF13_0152, Sir2A); experiment: Plasmodium falciparum Sir2A binding compounds – biochemical, small-molecule microarray, 635 nm fluorescence, primary screen (AID 1098); details: fluorescence 635 nm, higher = more signal;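 further: score merges spot fluorescence intensity with its signal-to-noise ratio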
# [12] = probe aDKK1 binding to arrayed compounds – biochemical, biotinylated probe, 635/667 nm fluorescence, primary screen (AID 1099); details: small-molecule microarray, higher = more signal;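 further: score merges 667nm spot fluorescence with signal to noise across triplicate slides; reference of the scale not given here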
# [13] = probe aCHRDL2 binding to arrayed compounds – biochemical, biotinylated probe, 635/667 nm fluorescence, primary screen (AID 1100); details: small-molecule microarray, higher = more signal
# [14] = change in splice reporter luminescence, either direction, cell-based, HEK293, spliceosome inhibition project, primary screen (AID 1101); details: HEK293 splicing luciferase reporter, 24 h, higher = more signal, called active from +8 up or from −8 down;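 further: HEK293 cells carrying a splicing-competent luciferase reporter gene; test concentration not given here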
# [15] = biological target: Fibroblast growth factor 10 (Homo sapiens) (UniProt O15520); experiment: compounds binding fibroblast growth factor 10 – biochemical, small-molecule microarray, 635 nm fluorescence, primary screen (AID 1102); details: FGF10 binding, fluorescence 635 nm, higher = more signal
# Chain of Fibroblast growth factor 10 (Homo sapiens) (O15520 whole entry, looked up): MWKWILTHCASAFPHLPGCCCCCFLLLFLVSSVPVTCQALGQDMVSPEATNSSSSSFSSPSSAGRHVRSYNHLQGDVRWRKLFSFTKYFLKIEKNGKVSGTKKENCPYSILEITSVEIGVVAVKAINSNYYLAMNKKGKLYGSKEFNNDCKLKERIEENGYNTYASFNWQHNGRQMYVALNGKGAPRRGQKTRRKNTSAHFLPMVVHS
# [16] = test system: glycogen synthase kinase-3 (GSK3A per assay name; protocol says GSK3B); experiment: compounds binding glycogen synthase kinase-3 – biochemical, small-molecule microarray, 635 nm fluorescence, GSK3A, primary screen (AID 1103); details: fluorescence 635 nm, higher = more signal; further: the record names both GSK3A and GSK3B
# [17] = biological target: Epidermal growth factor receptor (Homo sapiens) (UniProt P00533); experiment: compounds binding epidermal growth factor receptor – biochemical, small-molecule microarray, 635 nm fluorescence, primary screen (AID 1104); details: EGFR binding, higher = more signal;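 further: score merges 667 nm emission intensity with spot signal to noise over triplicate slides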
# Chain of Epidermal growth factor receptor (Homo sapiens) (P00533 whole entry, looked up): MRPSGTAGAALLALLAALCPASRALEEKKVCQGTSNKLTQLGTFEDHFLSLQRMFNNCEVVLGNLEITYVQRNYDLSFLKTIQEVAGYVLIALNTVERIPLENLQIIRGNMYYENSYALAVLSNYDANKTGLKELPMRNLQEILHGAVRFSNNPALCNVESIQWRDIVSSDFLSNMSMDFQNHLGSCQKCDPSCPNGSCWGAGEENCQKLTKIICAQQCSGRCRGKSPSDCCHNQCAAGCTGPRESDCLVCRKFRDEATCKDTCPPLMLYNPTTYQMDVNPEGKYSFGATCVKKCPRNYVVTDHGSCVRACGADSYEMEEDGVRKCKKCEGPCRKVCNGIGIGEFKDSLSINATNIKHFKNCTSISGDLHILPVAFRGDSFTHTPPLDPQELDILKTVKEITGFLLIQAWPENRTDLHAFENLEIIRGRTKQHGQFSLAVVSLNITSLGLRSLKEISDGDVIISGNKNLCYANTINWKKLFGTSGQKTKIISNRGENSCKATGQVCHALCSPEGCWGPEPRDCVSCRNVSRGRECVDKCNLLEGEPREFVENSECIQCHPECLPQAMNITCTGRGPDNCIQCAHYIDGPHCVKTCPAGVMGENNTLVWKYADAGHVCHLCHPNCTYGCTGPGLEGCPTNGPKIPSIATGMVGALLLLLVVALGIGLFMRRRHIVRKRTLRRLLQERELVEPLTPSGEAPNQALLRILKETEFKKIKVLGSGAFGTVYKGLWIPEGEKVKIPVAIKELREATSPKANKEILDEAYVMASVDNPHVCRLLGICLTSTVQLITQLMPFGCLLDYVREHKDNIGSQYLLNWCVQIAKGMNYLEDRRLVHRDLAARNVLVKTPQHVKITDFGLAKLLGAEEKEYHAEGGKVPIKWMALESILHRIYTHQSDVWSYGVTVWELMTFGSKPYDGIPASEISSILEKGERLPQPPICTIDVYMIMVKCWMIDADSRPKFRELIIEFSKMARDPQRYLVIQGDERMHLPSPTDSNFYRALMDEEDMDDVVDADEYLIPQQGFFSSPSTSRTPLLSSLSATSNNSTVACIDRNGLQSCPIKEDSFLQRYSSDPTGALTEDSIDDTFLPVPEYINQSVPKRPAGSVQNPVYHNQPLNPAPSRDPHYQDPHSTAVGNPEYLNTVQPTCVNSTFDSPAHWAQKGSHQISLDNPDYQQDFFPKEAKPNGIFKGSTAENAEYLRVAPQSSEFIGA
# [18] = biological target: Follistatin-related protein 3 (Homo sapiens) (UniProt O95633); experiment: compounds binding follistatin-related protein 3 – biochemical, small-molecule microarray, 635 nm fluorescence, primary screen (AID 1105); details: FSTL3 binding, higher = more signal;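 further: score merges emission near 667 nm and signal to noise per printed spot across three slides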
# Chain of Follistatin-related protein 3 (Homo sapiens) (O95633 whole entry, looked up): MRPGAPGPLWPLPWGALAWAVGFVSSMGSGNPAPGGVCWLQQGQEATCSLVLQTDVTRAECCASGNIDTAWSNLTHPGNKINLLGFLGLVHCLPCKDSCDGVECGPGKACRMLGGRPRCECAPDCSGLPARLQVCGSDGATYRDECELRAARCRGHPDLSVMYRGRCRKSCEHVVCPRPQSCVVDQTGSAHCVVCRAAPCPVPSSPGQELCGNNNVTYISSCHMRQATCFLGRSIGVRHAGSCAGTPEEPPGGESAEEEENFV
# [19] = biological target: Dickkopf-related protein 1 (Homo sapiens) (UniProt O94907); experiment: small molecules binding DKK1 protein – biochemical, small-molecule microarray, 635 nm fluorescence scan, primary screen (AID 1106); details: higher = more signal;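 further: score merges emission near 667 nm with signal to noise over three replicate slides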
# Chain of Dickkopf-related protein 1 (Homo sapiens) (O94907 whole entry, looked up): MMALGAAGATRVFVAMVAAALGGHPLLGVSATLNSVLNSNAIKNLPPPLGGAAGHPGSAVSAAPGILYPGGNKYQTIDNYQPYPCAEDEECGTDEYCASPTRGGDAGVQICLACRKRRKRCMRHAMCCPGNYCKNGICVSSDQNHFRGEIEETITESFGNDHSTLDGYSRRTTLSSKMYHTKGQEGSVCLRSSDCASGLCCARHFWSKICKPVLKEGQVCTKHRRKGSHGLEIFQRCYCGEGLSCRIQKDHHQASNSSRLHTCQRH
# [20] = test system: Inhibin beta A chain (activin A); experiment: small molecules binding activin A – biochemical, small-molecule microarray, 635 nm fluorescence scan, primary screen (AID 1107); details: INHBA, higher = more signal;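 further: mouse activin A protein probed at 4.33 µg/mL on printed slides; score merges bound-protein fluorescence near 667 nm with spot signal-to-noise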
SMILES,composite z-score [1],z-score [2],z-score [3],z-score [4],composite z-score [5],z-score [6],composite z-score [7],composite z-score [8],composite z-score [9],composite z-score [10],composite z-score [11],composite z-score [12],composite z-score [13],z-score [14],composite z-score [15],composite z-score [16],composite z-score [17],composite z-score [18],composite z-score [19],composite z-score [20]
CC(CCN1CCc2nc(-c3ccccc3)c(-c3ccccc3)cc2C1)=NOC[C@@H](C)[C@H](OCc1ccccc1)C(C)C,-0.299,-0.511 (inactive),-1.17 (inactive),-3.43 (inactive),0.628,-0.518 (inactive),-0.195,-0.179,-2.07,-0.25,1.42,-0.215,0.213,-0.0457 (inactive),-1.3,-1.52,-1.15,-1.76,-1.21,0.166
CCOC(=O)C1=CC[C@H]2C(=O)N(CC)C(=O)[C@@H]12,0.863,-0.348 (inactive),1.77 (inactive),0.816 (inactive),1.08,-0.233 (inactive),-0.181,0.344,1,0.125,0.762,-0.146,-0.242,-0.253 (inactive),1.07,0.947,0.0746,0.933,0.0851,0.666
COC(=O)[C@@]1(Cc2ccc(OC)cc2)[C@H]2c3cc(C(=O)N4CCCC4)n(Cc4cc(F)c(F)c(F)c4)c3C[C@H]2CN1C(=O)c1ccccc1,1.25,0.68 (inactive),1.39 (inactive),7.41 (inactive),3.39,-1.19 (inactive),1.44,-0.131,1.01,1.17,1.08,2.47,1.59,-1.28 (inactive),1.15,1.3,1.12,1.32,-0.279,0.835
CC(=O)OC[C@H]1O[C@H](CCON=C(C)CCN2CCc3nc(-c4ccccc4)c(-c4ccccc4)cc3C2)C=C[C@@H]1OC(C)=O,1.25,-1.92 (inactive),-0.757 (inactive),-4.46 (inactive),1.26,0.901 (inactive),-0.0258,0.169,0.0346,-0.0549,0.323,-0.154,0.101,0.82 (inactive),-0.422,0.102,0.392,0.189,0.222,1.16
CC(C)C[C@@H]1NC(=O)[C@H]2C[C@@H](C(=O)NCCCCCCN(C)C)[C@@H](c3cccc(OCCO)c3)N2C1=O,1.53,-1.16 (inactive),0.184 (inactive),-0.46 (inactive),2.12,-0.0145 (inactive),0.173,1.19,1.04,0.0948,1.5,0.346,0.124,-0.152 (inactive),1.01,1.21,0.317,1.35,1.74,1.1
CCN1C(=O)[C@H]2[C@H]3[C@H](O)[C@H](O)CC(=NOCC=C(C)CCC=C(C)C)[C@H]3CC[C@H]2C1=O,1.56,-0.541 (inactive),0.0853 (inactive),-1.11 (inactive),1.52,0.707 (inactive),-0.0355,1.32,1.13,0.186,0.908,-0.338,-1.31,0.886 (inactive),1.13,1.17,1.18,1.43,1.74,1.1
COc1cccc([C@H]2Oc3ccc(OC)cc3C(=NOC(C)CN3CCCc4nc(C)c(C)cc43)[C@@H]2O)c1 (stereo not given in full),1.32,-0.906 (inactive),-0.912 (inactive),-1.19 (inactive),0.605,0.732 (inactive),0.027,0.0233,0.522,0.0506,-0.403,-0.207,-0.335,-0.467 (inactive),0.474,0.827,0.746,0.0288,0.492,-0.109
CC(C)[C@@H](OCc1ccccc1)[C@H](C)C=NOC[C@@H](C)[C@H](OCc1ccccc1)C(C)C,0.341,0.0268 (inactive),0.893 (inactive),0.338 (inactive),-0.218,0.413 (inactive),-0.0862,0.367,0.421,-0.0234,0.556,-0.319,-0.552,0.741 (inactive),0.5,-0.076,0.363,0.303,0.429,-0.0094
C/C=C\[C@@H](NCc1ccccc1Br)[C@@H](O)Cc1ccccc1,-0.0523,-1.81 (inactive),-13.8 (active),-1.64 (inactive),-0.0942,-0.734 (inactive),0.149,-1.52,-0.735,-0.455,0.556,0.41,1.19,-0.307 (inactive),-1.69,-0.683,-1.37,-1.69,-1.58,0.0067
